DT40 TDP1 CPT = growth inhibition of DT40 Tdp1-/-;hTDP1 cells with camptothecin (screen for TDP1 inhibitors). chicken DT40 Tdp1-/-;hTDP1 cells + 20 nM CPT, ATP luminescence, 48 h. Potency, µM (doses to about 46.2 µM), usual class: inhibitors. hit rate 12% among 420,000; note: nearly all actives have a fitted effect of over 55% in size
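Chicken DT40 Tdp1-/- cells complemented with human TDP1, 400 cells/well, exposed to compounds plus 20 nM camptothecin for at least 48 h at 37 C; viability read as ATP content by CellTiter-Glo luminescence.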
DT40 TDP1 no CPT = qHTS for Inhibitors of human tyrosyl-DNA phosphodiesterase 1 (TDP1): qHTS in cells in absence of CPT | DT40 Tdp1-/- hTDP1 cells, no CPT, ATP luminescence, 48 h | Potency, µM (top dose mostly 46.2 µM), actives largely listed as inhibitors | hit rate 15% among 420,000 | AID 686978, 2013; note: nearly all actives have a fitted effect of over 55% in size
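Chicken DT40 Tdp1-/- cells complemented with human TDP1, screened without camptothecin (DMSO vehicle only), 400 cells/well. Compounds pin-transferred, cells incubated at 37 °C for at least 48 hr. Growth read as ATP-dependent luminescence (CellTiter-Glo, 30 min at RT).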
TDP1 block = inhibitors of human tyrosyl-DNA phosphodiesterase TDP1 | recombinant TDP1, AlphaScreen DNA substrate cleavage | Potency, µM (series often up to 130 µM), actives largely listed as inhibitors | hit rate 0.28% among 350,000; note: nearly all actives have a fitted effect of over 40% in size
Target sequence (Q9NUW8 whole entry, looked up): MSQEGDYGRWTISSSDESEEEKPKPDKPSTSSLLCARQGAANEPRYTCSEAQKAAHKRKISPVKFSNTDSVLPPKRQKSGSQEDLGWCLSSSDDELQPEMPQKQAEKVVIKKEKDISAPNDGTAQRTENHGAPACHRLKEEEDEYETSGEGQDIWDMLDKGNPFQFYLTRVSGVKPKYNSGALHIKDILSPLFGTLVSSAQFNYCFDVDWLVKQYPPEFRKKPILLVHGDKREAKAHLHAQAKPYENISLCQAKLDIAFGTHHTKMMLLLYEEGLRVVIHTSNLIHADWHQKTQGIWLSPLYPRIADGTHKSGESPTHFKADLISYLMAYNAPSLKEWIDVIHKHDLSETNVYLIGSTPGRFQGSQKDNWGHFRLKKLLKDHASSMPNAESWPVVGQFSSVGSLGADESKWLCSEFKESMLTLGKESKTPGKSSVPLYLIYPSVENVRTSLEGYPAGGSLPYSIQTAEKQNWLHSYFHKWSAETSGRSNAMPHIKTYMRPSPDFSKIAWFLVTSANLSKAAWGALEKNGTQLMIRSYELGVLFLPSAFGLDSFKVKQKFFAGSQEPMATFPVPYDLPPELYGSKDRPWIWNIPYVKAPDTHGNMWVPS
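Here, a 5' biotin and 3' phosphotyrosine-FITC DNA oligonucleotide reports Tdp1 activity: intact substrate bridges AlphaScreen beads, while cleavage leaves a 3' phosphate and drops signal. All incubations at room temperature.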
ELG1 DNA repair = blocks ELG1-dependent DNA repair in HEK293T cells; Potency, µM (top dose mostly 46.1 µM), most hits filed as inhibitors; HEK293T ELG1-luciferase reporter, luminescence, 16 h; DNA damage induced by 5-fluorouridine; hit rate 2.3% among 330,000; AID 504467; note: nearly all actives have a fitted effect of over 55% in size
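Luminescence from the luciferase reporter, measured 30 min after ONE-Glo reagent at room temperature, was the read-out. Beforehand, 2,000 cells per well were exposed for 16 hr at 37 °C to 5-fluorouridine together with compound or vehicle.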
Giardia kill = kills Giardia lamblia. AID 540267. activity change, % at 7.66 µM, hits read low. Giardia lamblia trophozoite viability. hit rate 0.15% among 340,000; in the data active = activity change below about -80%; inconclusive = between about -30% and that limit;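 note: parasites exposed to compound for two days anaerobically before the ATP read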
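ATP-content bioluminescence gauges trophozoite survival. Cells (100/well) receive compound and incubate anaerobically for 48 hrs at 37 deg C; detection reagent follows for 15-30 min at room temperature.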
IL1B secr inh = inflammasome signaling inhibition, IL-1 beta readout | hit rate 4.7% among 360,000 | THP-1 LPS/ATP IL-1B secretion, AlphaLISA, 16 h; hits give low values | activity change, % at 57.5 µM | AID 743279; in the data active = activity change below about -50%; inconclusive = mostly about -30% to -49%
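Secreted IL-1B measured by AlphaLISA bead assay after 16 h compound exposure of THP-1 cells; compounds (final up to 57.5 uM) added 1 h before LPS (250 ng/mL) and ATP (1.25 mM) stimulation; lower signal means less secretion.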
Hits are given with their value; . = inactive; ? = inconclusive; / = no result shown; [ ] = another dose, or the depositor's remark. In the library only some 19% were active in any assay of this set; here they are far more common. Unless noted, calls come from the whole dose curve; as a rule, active = well fitted curve in the direction sought with a large enough effect; inconclusive = small, poorly fitted or top-dose-only effect, or another doubt; inactive = no such curve, though single readings can be large; an effect the other way counts as inactive or inconclusive.

SMILES	DT40 TDP1 CPT	DT40 TDP1 no CPT	TDP1 block	ELG1 DNA repair	Giardia kill	IL1B secr inh
CCOC(=O)c1ccc(N2C(=O)c3n[nH]c(C)c3C2c2ccc(OCC)cc2)cc1 (stereo not given)	?	10µM	.	/	/	/
CC(=O)c1cccc(Nc2nc(-c3ccccc3Cl)nc3ccccc23)c1	14.6µM	10.3µM	.[12.3 µM]	/	/	/
CC1(C)C2CCC1(C)C(OC(=O)CC(=O)O)C2 (stereo not given)	.	.	.	.	.	.
COc1ccccc1C(c1nnnn1CCc1ccccc1)N1CCCCCC1 (stereo not given)	?	23µM	.	.	.	.
c1ccc(-c2nc(N3CCOCC3)cc(N3CCOCC3)n2)cc1	.	.	.	15µM	.	?
COc1ccc2c(c1)CCN=C2Cc1ccc(OC)c(OC)c1	?	16µM	.	.	.	?
CCN(c1ccccc1)S(=O)(=O)c1ccc(C(=O)Nc2nnc(C3CC3)o2)cc1	21µM	18µM	.	10µM	.	.
O=C(O)c1ccc(NC(=O)c2ccc(Br)c(S(=O)(=O)N3CCCC3)c2)cc1	.	.	.[12.3 µM]	/	/	/
CCOc1ccc(-c2nnc3ccc(SCC(=O)Nc4nc5ccc(C)cc5s4)nn23)cc1	?	26µM	.	8.2µM	.	.
COc1ccc(NC(=O)CSc2ccc3ccccc3c2)cc1S(=O)(=O)N1CCCCC1	23.1µM	16.4µM	.	?	.	.
COc1cccc(OC)c1Cn1nnc2c(=O)[nH]c(C3CCN(C(=O)c4ccccc4)CC3)nc21	.	?	.	/	/	/
O=C(Nc1cccc(Oc2ccccc2)c1)c1ccc(-n2cncn2)c2ccoc12	18.4µM	?	/	/	/	.
CC(C(=O)NCC1CCCO1)N(C(=O)c1snc(C(N)=O)c1N)c1ccccc1 (stereo not given)	.	.	.	.	.	.
O=c1c(C=NCCN2CCNCC2)c(-c2ccccc2)[nH]n1-c1ccc([N+](=O)[O-])cc1	/	/	.	?	/	/
O=C(CSc1nc(-c2ccccc2)nc2c1Cc1ccccc1O2)N1CCCCC1	10µM	12µM	.	/	/	/
CCOC(=O)c1c(NC(=O)c2ccc(S(=O)(=O)N3CCC(C)CC3)cc2)sc2c1CCN(C(C)C)C2	23µM	15µM	.	/	/	/
CCOc1ccccc1C(=O)N1CCC(n2nnc3cc(C)ccc32)CC1	?	?	.	.	.	.
CC(=O)c1c(C)oc2c1C(=O)c1ccccc1C2=O	8.2µM	7.3µM	.	12µM	?	.
CCOC(=O)[C@]12CCCC=C1N(Cc1ccc3c(c1)OCO3)C(=O)[C@H](CC(=O)NCc1ccc(C)o1)C2	?	?	/	/	/	.
COc1cc(Cl)c(C)cc1NC(=O)c1ccccc1NC(=O)CN1CCOCC1	2.59µM	4.61µM	/	16.4µM	.	.
CC1(C(=O)NS(=O)(=O)c2cccc(OC(F)F)c2)CCN1C(=O)CC(c1ccccc1)c1ccccc1 (stereo not given)	?	?	/	/	/	.
COc1ccccc1C1CCN(C(=O)c2ccccc2)CC1	.	?	/	.	.	.
Cc1nc(C)c(C(=O)N(c2ccccc2F)C(C(=O)NCC2CCCO2)c2ccccc2)s1 (stereo not given)	26µM	?	.	.	.	.
O=C1/C(=C\c2ccco2)SC(=S)N1c1ccccc1	.	?	.	?	.	.
COc1ccc(-c2noc(-c3nnn(-c4ccc(C)cc4C)c3C)n2)cc1	.	.	.	/	/	/
SMILES	DT40 TDP1 CPT	DT40 TDP1 no CPT	TDP1 block	ELG1 DNA repair	Giardia kill	IL1B secr inh
COC(=O)c1ccc(C2SCC(=O)N2Cc2ccccc2)cc1 (stereo not given)	.	?	/	?	.	.
CC(C)C[C@H](NC(=O)c1[nH]cnc1C(=O)N[C@@H](C)C(=O)OC(C)(C)C)C(=O)OC(C)(C)C	18.4µM	11.6µM	.	?	.	-60.9
O=C(N/N=C/c1ccc([N+](=O)[O-])o1)C1CC1	7.3µM	23µM	/	?	-85	.
Cc1ccc(C)c(N2CCN(C(=O)C3CCN(S(=O)(=O)c4c(C)noc4C)CC3)CC2)c1	10µM	8.2µM	/	12µM	.	?
CCN1C(=O)C(CC(=O)NCCc2ccccc2)N(NC(=O)c2ccc(Br)cc2)C1=S (stereo not given)	?	20.6µM	/	/	/	.
CN(C(=O)CSc1ncnc2sccc12)c1c(N)n(Cc2ccccc2)c(=O)[nH]c1=O	.	.	.	.	.	.
O=C(CSc1ccc2nnc(-c3ccc(F)cc3)n2n1)N1CCCc2ccccc21	18µM	16µM	.	18µM	.	.
Cn1c(SCc2ccc(F)cc2)nc2ccc(C(=O)NCc3ccccc3)cc21	.	.	.	/	/	/
CCCc1ccc(Oc2cn[nH]c2-c2ccc(O)c(C)c2O)cc1	18µM	?	.	.	.	-64
Cc1noc(C)c1COc1cccc(C(=O)OC(C)C(=O)Nc2c(C)n(C)n(-c3ccccc3)c2=O)c1 (stereo not given)	.	.	.	.	.	.
CS(=O)(=O)c1ccc(CNC(=O)[C@H]2C[C@@H]2[C@H](NP(=O)(c2ccccc2)c2ccccc2)c2ccccc2)cc1	/	/	.	/	/	/
Cc1cccc(S(=O)(=O)C(C#N)c2nc3ccccc3nc2N2CC(C)OC(C)C2)c1 (stereo not given)	25.9µM	25.9µM	.	/	.	.
COC1(NS(=O)(=O)c2ccc(Br)cc2)C(C)=CC(=O)C=C1C	13µM	?	.	.	.	.
COc1ccccc1Cn1c(CNS(=O)(=O)c2ccc(C(C)C)cc2)nc2cccnc21	?	23µM	.	/	/	/
CCC(C)Sc1ccc([C@H]2N[C@@](Cc3ccccc3)(C(=O)OC)[C@H]3C(=O)N(CC)C(=O)[C@@H]23)cc1 (stereo not given in full)	?	20.6µM	/	?	.	.
COc1ccc(C(=O)C(=NNc2ccccc2)c2ccc(OC)cc2)cc1	?	?	/	/	.	-55
COc1ccccc1N1CCN(C(c2ccccc2)c2nnnn2CCc2ccccc2)CC1 (stereo not given)	18µM	18µM	.	?	.	.
Cc1ccc(C)c(CSc2cn(CCNC(=O)c3ccccc3F)c3ccccc23)c1	?	?	.	/	/	/
CC1(C(=O)NS(=O)(=O)c2cccc(Cl)c2)CCN1C(=O)C1(c2ccc(Cl)cc2)CC1 (stereo not given)	?	.	/	/	/	.
Cc1cccc(N2CCN(C(=O)c3ccncc3)CC2C)c1 (stereo not given)	.	.	.	?	.	.
O=C(NCCc1ccccc1)c1cccc2c(-c3cccnc3)coc12	.	.	/	/	/	.
CCN(CC)c1ccc(/C=N/NC(=O)c2ccc3nc[nH]c3c2)c(O)c1	18µM	?	.	?	.	.
Cc1c(C(=O)N2c3ccccc3Sc3ccccc32)cccc1[N+](=O)[O-]	?	25.9µM	.	?	.	.
S=C(NCCC(c1ccccc1)c1ccccc1)Nc1ccccc1Cl	?	?	.	.	.	.
O=S1(=O)N=C(N/N=C/c2cccs2)c2ccccc21	.	?	/	.	.	-99

Source: PubChem
